# Results from PubChem BioAssay (Tox21).
# Where “and” joins values, the source holds several entries; their conditions need not be identical. Equal entries are not always repeated. Values without a mark were called inactive. Inconclusive results are not listed. Where a call stands in place of a potency, no number is given. Calls of active or inactive are those of the source. Calls follow the shape of the dose curve; as a rule, active = well fitted curve in the direction sought with a large enough effect in the repeat runs; inconclusive = weak or mixed curves; inactive = no such curve, though single readings can be large; an effect the other way counts as inactive or inconclusive.
# What was measured:
# [1] = qHTS RealTime-Glo MT Cell Viability Assay in HEK293 cells - 16 hour (AID 1224872); also: nearly all actives have a fitted effect of over 50% in size; also: potency is read from the fitted curve at half-maximal effect; as to activity change, negative = cytotoxicity: top concentration of the series differs between compounds
# Method in brief: (§1)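 Homogeneous bioluminescent viability format in HEK293 cells (600 cells/well). Following 5 h at 37 C/5% CO2, 23 nL compound was pintooled; the signal was measured repeatedly during 40 h incubation.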
# [2] = qHTS RealTime-Glo MT Cell Viability Assay in HepG2 cells - 8 hour (AID 1224873); also: nearly all actives have a fitted effect of over 55% in size; also: potency is read from the fitted curve at half-maximal effect
# Method in brief: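 HepG2 cells mixed with RealTime-Glo MT reagents (NanoLuc plus cell-permeant prosubstrate) were seeded at 600 cells/well, incubated 5 h at 37 C/5% CO2, then pinned with compounds in DMSO; nonlytic luminescence tracked viability during 40 h treatment.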
# [3] = qHTS RealTime-Glo MT Cell Viability Assay in HEK293 cells - 40 hour (AID 1224874); conditions: RealTime-Glo luminescence; max response: hits give low values; also: nearly all actives have a fitted effect of over 50% in size; also: potency is read from the fitted curve at half-maximal effect
# Method in brief: (§2)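 Luminescence readout at each listed time point; HEK293, 600 cells/well, RealTime-Glo MT reagent added with cells; compounds pinned (23 nL in DMSO) after 5 h at 37 C; continuous culture at 37 C.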
# [4] = A CellTox Green Cytotoxicity Assay to monitor cytotoxicity in HEK293 cells - 24 hour (AID 1224875); also: nearly all actives have a fitted effect of over 45% in size; also: potency is read from the fitted curve at half-maximal effect; as to activity change: series mostly up to about 77 µM
# Method in brief: (§3)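 Read-out: fluorescence of a cell-impermeant cyanine dye staining DNA of dead cells, proportional to cytotoxicity. HEK293, 600 cells/well with reagent, compound (23 nL DMSO) added after 5 h; reads at 0, 8, 16, 24, 32, 40 h.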
# [5] = A CellTox Green Cytotoxicity Assay to monitor cytotoxicity in HepG2 cells - 16 hour (AID 1224876); also: nearly all actives have a fitted effect of over 45% in size; also: potency is read from the fitted curve at half-maximal effect
# Method in brief: (§4)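 HepG2, 600 cells/well premixed w/ CellTox Green; 5 h settle, 37 C/5% CO2; pintool cpd add (DMSO); 37 C, 40 h; fluorescence read at 0, 8, 16, 24, 32, 40 h.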
# [6] = qHTS RealTime-Glo MT Cell Viability Assay in HepG2 cells - 32 hour (AID 1224877); also: nearly all actives have a fitted effect of over 55% in size; also: potency is read from the fitted curve at half-maximal effect
# Method in brief: (§5)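 Cell number in HepG2 cultures estimated from NanoLuc luminescence generated by metabolic reduction of a prosubstrate by living cells. The homogeneous, nonlytic format allowed repeated reads at 0, 8, 16, 24, 32 and 40 h of compound exposure.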
# [7] = A CellTox Green Cytotoxicity Assay to monitor cytotoxicity in HepG2 cells - 24 hour (AID 1224878); also: nearly all actives have a fitted effect of over 45% in size; also: potency is read from the fitted curve at half-maximal effect
# Method in brief: as §4
# [8] = A CellTox Green Cytotoxicity Assay to monitor cytotoxicity in HepG2 cells - 40 hour (AID 1224879); also: nearly all actives have a fitted effect of over 40% in size; also: potency is read from the fitted curve at half-maximal effect
# Method in brief: as §4
# [9] = qHTS RealTime-Glo MT Cell Viability Assay in HEK293 cells - 0 hour (AID 1224880); also: nearly all actives have a fitted effect of over 45% in size; also: potency is read from the fitted curve at half-maximal effect; as to activity change, negative = cytotoxicity: top concentration of the series differs between compounds
# Method in brief: as §2
# [10] = A CellTox Green Cytotoxicity Assay to monitor cytotoxicity in HEK293 cells - 32 hour (AID 1224881); also: nearly all actives have a fitted effect of over 40% in size; also: potency is read from the fitted curve at half-maximal effect
# Method in brief: as §3
# [11] = A CellTox Green Cytotoxicity Assay to monitor cytotoxicity in HepG2 cells - 0 hour (AID 1224882); also: nearly all actives have a fitted effect of over 35% in size
# Method in brief: as §4
# [12] = qHTS RealTime-Glo MT Cell Viability Assay in HepG2 cells - 16 hour (AID 1224885); also: nearly all actives have a fitted effect of over 50% in size; also: potency is read from the fitted curve at half-maximal effect
# Method in brief: as §5
# [13] = qHTS RealTime-Glo MT Cell Viability Assay in HEK293 cells - 24 hour (AID 1224886); also: nearly all actives have a fitted effect of over 50% in size; also: potency is read from the fitted curve at half-maximal effect; as to activity change, negative = cytotoxicity: top concentration of the series differs between compounds
# Method in brief: as §1
# [14] = qHTS RealTime-Glo MT Cell Viability Assay in HEK293 cells - 8 hour (AID 1224887); also: nearly all actives have a fitted effect of over 50% in size; also: potency is read from the fitted curve at half-maximal effect; as to activity change, negative = cytotoxicity: top concentration of the series differs between compounds
# Method in brief: as §2
# [15] = A CellTox Green Cytotoxicity Assay to monitor cytotoxicity in HEK293 cells - 16 hour (AID 1224888); also: nearly all actives have a fitted effect of over 35% in size; also: potency is read from the fitted curve at half-maximal effect
# Method in brief: as §3
# [16] = qHTS RealTime-Glo MT Cell Viability Assay in HepG2 cells - 0 hour (AID 1224889); also: nearly all actives have a fitted effect of over 50% in size
# Method in brief: as §5
# [17] = A CellTox Green Cytotoxicity Assay to monitor cytotoxicity in HepG2 cells - 8 hour (AID 1224890); also: nearly all actives have a fitted effect of over 45% in size; also: potency is read from the fitted curve at half-maximal effect
# Method in brief: as §4
# [18] = qHTS assay to identify small molecule antagonists of the estrogen receptor alpha (ER-alpha) signaling pathway using the BG1 cell line in the presence of 0.1 nM 17-beta-estradiol - cell viability counter screen (AID 1259241); also: nearly all actives have a fitted effect of over 40% in size; also: potency is read from the fitted curve at half-maximal effect
# Method in brief: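 The cell line endogenously expresses full-length ER-alpha and carries four EREs driving luciferase. Cells are cultured 5 days hormone-free, treated 22 hr with compounds and 0.1 nM estradiol, then viability is read by fluorescence.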
# [19] = A CellTox Green Cytotoxicity Assay to monitor cytotoxicity in HepG2 cells - 32 hour (AID 1224883); also: nearly all actives have a fitted effect of over 50% in size; also: potency is read from the fitted curve at half-maximal effect
# Method in brief: as §4
# [20] = A CellTox Green Cytotoxicity Assay to monitor cytotoxicity in HEK293 cells - 8 hour (AID 1224884); also: nearly all actives have a fitted effect of over 35% in size; also: potency is read from the fitted curve at half-maximal effect
# Method in brief: as §3
smiles,measurement,setting,value
CO[Si](CCC1CCC2OC2C1)(OC)OC (centres undefined),Potency,[1],inactive
same,Potency,[2],inactive
same,max response,[3],8.81%
same,Potency,[4],inactive
same,Potency,[5],inactive
same,Potency,[6],inactive
same,Potency,[7],inactive
same,Potency,[8],inactive
same,Potency,[9],inactive
same,Potency,[10],inactive
same,Potency,[11],inactive
same,Potency,[12],inactive
same,Potency,[13],inactive
same,Potency,[14],inactive
same,Potency,[15],inactive
same,Potency,[16],inactive
same,Potency,[17],inactive
same,Potency,[18],inactive
CC(NCCC(c1ccccc1)c1ccccc1)c1ccccc1 (centres undefined),Potency,[1],21.3 µM (active)
same,Potency,[2],21.3 µM (active)
same,Potency,[3],16.9 µM (active)
same,Potency,[4],21.3 µM (active)
same,Potency,[5],23.9 µM (active)
same,Potency,[6],23.9 µM (active)
same,Potency,[7],16.9 µM (active)
same,Potency,[8],15.1 µM (active)
same,Potency,[11],inactive
same,Potency,[19],15.1 µM (active)
same,Potency,[20],inactive
same,Potency,[12],21.3 µM (active)
same,Potency,[13],19 µM (active)
same,Potency,[14],21.3 µM (active)
same,Potency,[15],21.3 µM (active)
same,Potency,[16],inactive
same,Potency,[17],23.9 µM (active)
same,Potency,[18],inactive
Cc1oc(-c2ccccc2)nc1CCOc1ccc(C[C@H](Nc2ccccc2C(=O)c2ccccc2)C(=O)O)cc1,Potency,[1],inactive
same,Potency,[2],inactive
same,max response,[3],0.495%
same,Potency,[4],inactive
same,Potency,[5],inactive
same,Potency,[6],inactive
same,Potency,[9],inactive
same,Potency,[10],inactive
same,Potency,[11],inactive
same,Potency,[20],inactive
same,Potency,[12],inactive
same,Potency,[13],inactive
same,Potency,[14],inactive
same,Potency,[15],inactive
same,Potency,[16],inactive
same,Potency,[17],inactive
COc1nccnc1CC(C)C,Potency,[1],inactive
same,Potency,[2],inactive
same,max response,[3],10.2%
same,Potency,[4],inactive
same,Potency,[5],inactive
same,Potency,[7],inactive
same,Potency,[8],inactive
same,Potency,[9],inactive
same,Potency,[10],inactive
same,Potency,[11],inactive
same,Potency,[19],inactive
same,Potency,[20],inactive
same,Potency,[12],inactive
same,Potency,[13],inactive
same,Potency,[14],inactive
same,Potency,[15],inactive
same,Potency,[16],inactive
same,Potency,[17],inactive
same,Potency,[18],inactive
c1ccc(Nc2cccc3ccccc23)cc1,Potency,[1],inactive
same,Potency,[2],inactive
same,max response,[3],-7.99%
same,Potency,[4],inactive
same,Potency,[5],inactive
same,Potency,[6],inactive
same,Potency,[9],inactive
same,Potency,[10],inactive
same,Potency,[20],inactive
same,Potency,[12],inactive
same,Potency,[13],inactive
same,Potency,[15],inactive
same,Potency,[16],inactive
same,Potency,[17],inactive
same,Potency,[18],inactive
CCCCCCCCC(C)=O,Potency,[1],inactive
same,Potency,[2],inactive
same,max response,[3],9.37%
same,Potency,[4],inactive
same,Potency,[5],inactive
same,Potency,[6],inactive
same,Potency,[7],inactive
same,Potency,[8],inactive
same,Potency,[9],inactive
same,Potency,[11],inactive
same,Potency,[19],inactive
same,Potency,[20],inactive
same,Potency,[12],inactive
same,Potency,[13],inactive
same,Potency,[14],inactive
same,Potency,[15],inactive
same,Potency,[16],inactive
same,Potency,[17],inactive
same,Potency,[18],inactive
CCC1CCCCC1,Potency,[1],inactive
same,Potency,[2],inactive
same,max response,[3],-1.07%
same,Potency,[4],inactive
same,Potency,[5],inactive
same,Potency,[7],inactive
same,Potency,[8],inactive
same,Potency,[9],inactive
same,Potency,[10],inactive
same,Potency,[11],inactive
same,Potency,[19],inactive
same,Potency,[12],inactive
same,Potency,[13],inactive
same,Potency,[14],inactive
same,Potency,[15],inactive
same,Potency,[16],inactive
same,Potency,[17],inactive
same,Potency,[18],inactive
O=C=NCc1cccc(CN=C=O)c1,"activity change, negative = cytotoxicity",[1],2.12% [at 15.8 µM]
same,"viability change, negative = cytotoxic",[2],3.05% [at 15.8 µM]
same,max response,[3],3.93%
same,activity change,[4],"-11.7% [at 15.8 µM, hits give high values]"
same,cytotoxicity increase,[5],2.28% [at 15.8 µM]
same,"activity change, negative = cytotoxic",[6],0.5% [at 15.8 µM]
same,cytotoxicity,[7],0.14% [at 15.8 µM]
same,cytotoxicity increase,[8],-0.536% [at 15.8 µM]
same,"activity change, negative = cytotoxicity",[9],5.7% [at 15.8 µM]
same,cytotoxicity,[11],0.25% [at 15.8 µM]
same,cytotoxicity increase,[19],-2.41% [at 15.8 µM]
same,"activity change, negative = cytotoxic",[12],0.437% [at 15.8 µM]
same,"activity change, negative = cytotoxicity",[13],4.88% [at 15.8 µM]
same,"activity change, negative = cytotoxicity",[14],1.79% [at 15.8 µM]
same,activity change,[15],"-10.6% [at 15.8 µM, hits give high values]"
same,"activity change, negative = cytotoxicity",[16],2.48% [at 15.8 µM]
same,cytotoxicity increase,[17],-0.221% [at 15.8 µM]
same,"activity change, negative = cytotoxicity",[18],-0.0453% [at 19 µM]
CCCCCCCCCCCCOC(=O)c1cc(O)c(O)c(O)c1,Potency,[1],6.89 µM (active) and 5.49 µM (active)
same,Potency,[2],48.8 µM (active) and 43.6 µM (active)
same,Potency,[3],3.45 µM (active) and 3.47 µM (active)
same,Potency,[4],54.7 µM (active) and 49 µM (active)
same,Potency,[5],48.8 µM (active) and 38.9 µM (active)
same,Potency,[7],48.8 µM (active) and 49 µM (active)
same,Potency,[8],48.8 µM (active) and 54.9 µM (active)
same,Potency,[9],inactive
same,Potency,[10],48.8 µM (active) and 49 µM (active)
same,Potency,[11],inactive
same,Potency,[19],48.8 µM (active) and 54.9 µM (active)
same,Potency,[20],54.7 µM (active)
same,Potency,[12],48.8 µM (active) and 49 µM (active)
same,Potency,[13],4.35 µM (active) and 3.89 µM (active)
same,Potency,[14],7.73 µM (active) and 6.17 µM (active)
same,Potency,[15],54.7 µM (active) and 43.6 µM (active)
same,Potency,[16],inactive
same,Potency,[17],48.8 µM (active) and 21.9 µM (active)
O=C1c2c(O)ccc([N+](=O)[O-])c2C(=O)c2c([N+](=O)[O-])ccc(O)c21,Potency,[1],13.7 µM (active)
same,Potency,[2],13.7 µM (active)
same,Potency,[3],24.3 µM (active)
same,Potency,[4],inactive
same,Potency,[5],inactive
same,Potency,[7],inactive
same,Potency,[8],inactive
same,Potency,[9],43.2 µM (active)
same,Potency,[10],inactive
same,Potency,[19],inactive
same,Potency,[20],inactive
same,Potency,[12],24.3 µM (active)
same,Potency,[13],19.3 µM (active)
same,Potency,[14],7.69 µM (active)
same,Potency,[15],inactive
same,Potency,[17],inactive
same,Potency,[18],30.4 µM (active)
CC(=O)Nc1ccc(O)cc1,Potency,[1],inactive
same,Potency,[2],inactive
same,max response,[3],7.7% and -11.8% and 15.1%
same,Potency,[4],inactive
same,Potency,[5],inactive
same,Potency,[6],inactive
same,Potency,[7],inactive
same,Potency,[8],inactive
same,Potency,[9],inactive
same,Potency,[19],inactive
same,Potency,[20],inactive
same,Potency,[12],inactive
same,Potency,[13],inactive
same,Potency,[14],inactive
same,Potency,[15],inactive
same,Potency,[16],inactive
same,Potency,[17],inactive
same,Potency,[18],inactive
